Among the data in PubChem BioAssay (Tox21) are Potency values, retold here.

Experiment [1] is described as follows: qHTS assay to identify small molecule antagonists of the glucocorticoid receptor (GR) signaling pathway - cell viability counter screen (AID 720693). Further: nearly all actives have a fitted effect of over 55% in size. Further: potency means the concentration at half of the fitted maximal effect. On the technique in general: Quantitative high-throughput screening tests each substance at several concentrations.
A short description of experiment [2]: qHTS assay for identifying genotoxic compounds that show differential cytotoxicity against isogenic chicken DT40 cell lines with known DNA damage response pathways - wild type cell line (AID 743012). Further: nearly all actives have a fitted effect of over 60% in size. Further: potency means the concentration at half of the fitted maximal effect. An outline of the steps:
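Viability of DNA repair-proficient chicken DT40 cells was assessed by CellTiter-Glo luminescence following 40 h compound exposure at 37 C/5% CO2.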

Experiment [3] can be described thus: qHTS assay for identifying genotoxic compounds that show differential cytotoxicity against isogenic chicken DT40 cell lines with known DNA damage response pathways - Rev3 mutant cell line (AID 743014). Further: nearly all actives have a fitted effect of over 55% in size. Further: potency means the concentration at half of the fitted maximal effect.
Experiment [4] can be described thus: qHTS assay for identifying genotoxic compounds that show differential cytotoxicity against isogenic chicken DT40 cell lines with known DNA damage response pathways - Rad54/Ku70 mutant cell line (AID 743015). Further: nearly all actives have a fitted effect of over 60% in size. Further: potency means the concentration at half of the fitted maximal effect.
Experiment [5] in a line: qHTS assay to identify small molecule antagonists of the androgen receptor (AR) signaling pathway - cell viability counter screen (AID 743033; further: nearly all actives have a fitted effect of over 45% in size; further: potency means the concentration at half of the fitted maximal effect).
Experiment [6] addresses Androgen receptor (Homo sapiens) (UniProt P10275). The experiment is described as follows: qHTS assay to identify small molecule agonists of the androgen receptor (AR) signaling pathway (AID 743036; active means well fitted activation curve with a large enough effect in the signal ratio in the repeat runs, with a control signal flat, not every such curve was filed as active; inconclusive means weak or mixed curves, or effect the other way; inactive means no such curve, though single readings can be large or run the other way; the % refers to the signal ratio). An outline of the steps: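 Reporter line: GeneBLAzer AR-UAS-bla-GripTite (HEK293). Steps: plate cells, 4 h rest, add compounds, 16 h at 37C, add LiveBLAzer B/G substrate, 2 h at RT, read fluorescence.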

The target is the same in experiment [7]. The experiment is described as follows: qHTS assay to identify small molecule agonists of the androgen receptor (AR) signaling pathway using the MDA cell line (AID 743040; further: nearly all actives have a fitted effect of over 20% in size; further: potency means the concentration at half of the fitted maximal effect). An outline of the steps:
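Cell-based luciferase reporter: MDA-kb2, MMTV promoter (AR + GR response elements). 16 h compound exposure at 37C; ONE-Glo, 30 min RT, luminescence.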

A short description of experiment [8]: qHTS assay to identify small molecule antagonists of the androgen receptor (AR) signaling pathway using the MDA cell line - cell viability counter screen (AID 743041; further: nearly all actives have a fitted effect of over 45% in size). An outline of the steps:
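In this qHTS counter assay, fluorescence intensity after CellTiter-Fluor addition indicated viability of MDA-kb2 AR-luc cells given compounds and R1881 for 16 h at 37C.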

Experiment [9] concerns the target Androgen receptor (Homo sapiens) (UniProt P10275). Kind of experiment: qHTS assay to identify small molecule antagonists of the androgen receptor (AR) signaling pathway using the MDA cell line (AID 743042; further: nearly all actives have a fitted effect of over 55% in size; further: potency means the concentration at half of the fitted maximal effect). An outline of the steps:
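MDA-kb2 cells (human breast carcinoma, stably carrying an MMTV-luciferase reporter responsive to AR and GR) were plated at 3,000 cells/well and preincubated 5 hr at 37C, then given compound plus R1881 agonist for 16 h. ONE-Glo luminescence was read.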

For experiment [10], the target named is Estrogen receptor (Homo sapiens) (UniProt P03372). The experiment is described as follows: qHTS assay to identify small molecule antagonists of the estrogen receptor alpha (ER-alpha) signaling pathway (AID 743069; active means well fitted curve in the direction sought with a large enough effect in the signal ratio in the repeat runs, not every such curve was filed as active; inconclusive means weak or mixed curves, or effect the other way; inactive means no such curve, though single readings can be large or run the other way; the % refers to the signal ratio; further: potency means the concentration at half of the fitted maximal effect). Summed up:
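A 17beta-estradiol challenge was applied right after compound transfer to ER-alpha-UAS-bla HEK293 cells previously kept in charcoal-stripped serum. Plates stood 18 hr at 37C and 5% CO2; fluorescence was read following 2 hr FRET substrate loading at room temperature.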

A short description of experiment [11]: qHTS assay to identify small molecule antagonists of the estrogen receptor alpha (ER-alpha) signaling pathway - cell viability counter screen (AID 743074; calls by dose curve;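 further: HEK293 cells carrying ER-alpha-UAS-bla reporter stimulated with 17beta-estradiol; nearly all actives have a fitted effect of over 45% in size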).
The target in experiment [12] is Estrogen receptor (Homo sapiens) (UniProt P03372). The experiment is described as follows: qHTS assay to identify small molecule agonists of the estrogen receptor alpha (ER-alpha) signaling pathway (AID 743075; calls by dose curve;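 further: HEK293 GripTite cells with ER-alpha and UAS-driven beta-lactamase reporter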).
Chain of Estrogen receptor (Homo sapiens) (P03372 whole entry, looked up): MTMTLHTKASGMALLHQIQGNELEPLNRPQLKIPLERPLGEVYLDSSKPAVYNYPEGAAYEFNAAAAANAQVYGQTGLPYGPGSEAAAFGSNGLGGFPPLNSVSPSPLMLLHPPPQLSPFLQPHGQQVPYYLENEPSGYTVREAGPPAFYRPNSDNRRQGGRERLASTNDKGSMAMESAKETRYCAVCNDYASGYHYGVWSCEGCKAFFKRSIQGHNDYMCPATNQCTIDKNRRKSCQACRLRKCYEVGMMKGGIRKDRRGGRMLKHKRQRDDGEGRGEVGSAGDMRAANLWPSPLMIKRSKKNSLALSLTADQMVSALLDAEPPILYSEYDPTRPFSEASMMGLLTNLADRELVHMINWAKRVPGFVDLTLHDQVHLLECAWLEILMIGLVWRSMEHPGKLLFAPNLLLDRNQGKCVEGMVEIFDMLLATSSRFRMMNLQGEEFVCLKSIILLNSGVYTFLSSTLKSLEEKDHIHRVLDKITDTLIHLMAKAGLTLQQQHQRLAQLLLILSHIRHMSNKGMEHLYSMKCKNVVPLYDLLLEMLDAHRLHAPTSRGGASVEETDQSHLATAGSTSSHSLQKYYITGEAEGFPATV
The target in the next experiment is Aromatase (Homo sapiens) (UniProt P11511). The experiment is described as follows: qHTS assay to identify aromatase inhibitors (AID 743083). Further: nearly all actives have a fitted effect of over 55% in size. Further: potency means the concentration at half of the fitted maximal effect.
Chain of Aromatase (Homo sapiens) (P11511 whole entry, looked up): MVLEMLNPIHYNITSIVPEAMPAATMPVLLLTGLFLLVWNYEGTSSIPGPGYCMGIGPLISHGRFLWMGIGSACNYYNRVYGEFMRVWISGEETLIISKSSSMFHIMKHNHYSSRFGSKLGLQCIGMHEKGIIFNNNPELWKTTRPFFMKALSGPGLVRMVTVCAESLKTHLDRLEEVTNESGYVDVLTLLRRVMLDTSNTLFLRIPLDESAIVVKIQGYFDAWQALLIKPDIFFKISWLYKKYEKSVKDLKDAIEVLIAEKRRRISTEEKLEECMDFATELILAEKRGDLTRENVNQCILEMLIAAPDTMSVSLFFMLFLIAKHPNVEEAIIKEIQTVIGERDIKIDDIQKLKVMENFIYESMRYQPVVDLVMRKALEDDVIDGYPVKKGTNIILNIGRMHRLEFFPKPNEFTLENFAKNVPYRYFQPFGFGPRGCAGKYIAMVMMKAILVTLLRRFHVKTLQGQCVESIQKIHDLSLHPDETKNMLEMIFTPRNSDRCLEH
Experiment [13] can be described thus: qHTS assay to identify small molecule antagonists of the thyroid receptor (TR) signaling pathway - cell viability counter screen (AID 743064). Further: nearly all actives have a fitted effect of over 50% in size. An outline of the steps: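 Plate GH3.TRE-Luc cells; incubate 4 h at 37 °C; add compound, then T3 to 1 nM final; incubate 23.5 h; add CellTiter-Fluor; incubate 30 min at 37 °C, 5% CO2; read fluorescence.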
Experiment [14] deals with thyroid hormone receptor (rat, GH3 cells). Kind of experiment: qHTS assay to identify small molecule agonists of the thyroid receptor (TR) signaling pathway (AID 743066; calls by dose curve).
The target of experiment [15] is Estrogen receptor (Homo sapiens) (UniProt P03372). The experiment is described as follows: qHTS assay to identify small molecule agonists of the estrogen receptor alpha (ER-alpha) signaling pathway using the BG1 cell line (AID 743079). Further: nearly all actives have a fitted effect of over 20% in size. Further: potency means the concentration at half of the fitted maximal effect.
A short description of experiment [16]: qHTS assay to identify small molecule antagonists of the estrogen receptor alpha (ER-alpha) signaling pathway using the BG1 cell line (AID 743080; calls by dose curve; further: series mostly up to about 70 µM; nearly all actives have a fitted effect of over 25% in size). Summed up:
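Antagonist mode: compounds in DMSO were pinned onto BG1-Luc-4E2 cells alongside 17beta-estradiol agonist, incubated 21.5 h, and ERE-driven luciferase measured with ONE-Glo. Cytotoxicity was multiplexed using CellTiter-Fluor fluorescence.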

The nature of experiment [17]: qHTS assay to identify small molecule antagonists of the estrogen receptor alpha (ER-alpha) signaling pathway using the BG1 cell line - cell viability counter screen (AID 743081).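 Further: compound given together with 17beta-estradiol as the ER stimulus; series mostly up to about 70 µM; nearly all actives have a fitted effect of over 45% in size.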
The nature of experiment [18]: qHTS assay to identify small molecule antagonists of the thyroid receptor (TR) signaling pathway (AID 743065). Further: nearly all actives have a fitted effect of over 55% in size. Further: potency means the concentration at half of the fitted maximal effect. Summed up: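 GH3.TRE-Luc rat pituitary cells carrying two TR response elements driving luciferase were plated for 4 h, given compound plus 1 nM T3 (final), and incubated 23.5 h at 37 C. ONE-Glo luminescence measured reporter inhibition; CellTiter-Fluor fluorescence tracked cytotoxicity.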

“And” between values parts separate entries of the source, which are not always exact repeats. Identical values can stand only once. The source made the active and inactive calls. Unless noted, the call rests on the fitted dose curve; in most records, active means well fitted curve in the direction sought with a large enough effect in the repeat runs; inconclusive means weak or mixed curves; inactive means no such curve, though single readings can be large; an effect the other way counts as inactive or inconclusive.

Chain of Androgen receptor (Homo sapiens) (P10275 whole entry, looked up): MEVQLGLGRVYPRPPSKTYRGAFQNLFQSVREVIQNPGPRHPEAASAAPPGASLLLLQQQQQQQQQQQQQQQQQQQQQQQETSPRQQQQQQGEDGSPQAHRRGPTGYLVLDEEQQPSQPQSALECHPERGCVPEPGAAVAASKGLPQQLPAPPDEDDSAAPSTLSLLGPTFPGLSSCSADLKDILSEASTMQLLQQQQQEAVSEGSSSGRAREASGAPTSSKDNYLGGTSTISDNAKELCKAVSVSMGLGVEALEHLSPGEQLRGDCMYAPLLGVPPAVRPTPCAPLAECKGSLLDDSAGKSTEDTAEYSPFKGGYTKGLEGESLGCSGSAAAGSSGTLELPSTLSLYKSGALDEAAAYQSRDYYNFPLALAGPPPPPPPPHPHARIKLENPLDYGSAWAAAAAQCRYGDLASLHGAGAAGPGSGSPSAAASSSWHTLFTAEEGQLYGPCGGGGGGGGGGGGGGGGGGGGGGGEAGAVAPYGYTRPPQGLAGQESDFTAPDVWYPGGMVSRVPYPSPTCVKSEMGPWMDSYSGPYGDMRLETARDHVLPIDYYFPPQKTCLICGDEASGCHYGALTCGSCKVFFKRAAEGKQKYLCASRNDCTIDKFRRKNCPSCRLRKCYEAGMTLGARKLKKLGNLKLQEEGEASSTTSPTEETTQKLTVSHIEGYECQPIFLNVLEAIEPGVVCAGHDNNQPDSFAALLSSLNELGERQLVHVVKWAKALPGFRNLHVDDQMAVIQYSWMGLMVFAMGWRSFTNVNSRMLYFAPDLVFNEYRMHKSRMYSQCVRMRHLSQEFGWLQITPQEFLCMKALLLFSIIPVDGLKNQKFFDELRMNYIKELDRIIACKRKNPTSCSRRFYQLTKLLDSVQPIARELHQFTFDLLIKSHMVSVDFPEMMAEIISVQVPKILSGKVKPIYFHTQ

Regarding `CCC1OC(=O)C[C@@H](O)[C@H](C)[C@@H](O[C@@H]2O[C@H](C)C[C@H](N(C)C)[C@H]2O)[C@@H](CC=O)C[C@@H](C)C(=O)/C=C/[C@]2(C)OC2C1C` (stereo not given in full), the Potency entry in experiment [1], in [5], in experiment [6], in [7], in experiment [8] and in experiment [11] was “inactive” each time. The Potency entry in experiment [12] is “inactive”. The Potency in experiment [2] was 11.9 µM (active) and 4.73 µM (active); in experiment [3] it was 21.1 µM (active) and 8.41 µM (active); in experiment [4] it was 16.8 µM (active) and 7.5 µM (active); in experiment [9], 26.6 µM (active) and 23.7 µM (active); in [10], 16.9 µM [inconclusive] (active); with Aromatase (Homo sapiens), 26.6 µM (active).

For the compound `O=P(O)(O)OP(=O)(O)OP(=O)(O)O`, the Potency result in [1], in [2], in [3], in [4], in [7] and in experiment [8] was “inactive” in each case. Further, the Potency result in experiment [9], in [13], in experiment [14], in [10], in [11] and in experiment [12] was “inactive” each time. Further, the Potency result (in experiment [15]; in experiment [16]; in [17]; with Aromatase (Homo sapiens)) was “inactive” throughout.

`Cc1ccc(Cl)c(N)c1Cl`: the Potency entry in experiment [1], in experiment [4], in [5], in [8], in [18] and in [14] was “inactive” throughout. Also, the Potency result (in [11]; in [17]; in the experiment with Aromatase (Homo sapiens)) was “inactive” in each case. Besides, the Potency in experiment [2] was 61.1 µM (active); in experiment [3], 68.6 µM (active).

With `NC[C@@H]1CC[C@@H](N)[C@@H](O[C@H]2[C@H](O)[C@@H](O[C@H]3O[C@H](CO)[C@@H](O)[C@H](N)[C@H]3O)[C@H](N)C[C@@H]2N)O1`, the Potency entry in experiment [1], in experiment [2], in [3], in [4], in experiment [6] and in [8] was “inactive” throughout. Besides, the Potency result in experiment [9], in [13], in experiment [18], in experiment [14], in experiment [10] and in experiment [11] was “inactive” each time. The Potency entry (in experiment [12]; in experiment [16]; in experiment [17]; with Aromatase (Homo sapiens)) was “inactive” each time. Besides, the Potency in [7] was 29.8 µM (active); in experiment [15], 11.9 µM (active).

For `CN1CCN(CCCN2c3ccccc3Sc3ccc(Cl)cc32)CC1`, the Potency in experiment [1] is 23.9 µM (active); in [2] it was 5.96 µM (active); in experiment [3], 7.5 µM (active); in experiment [4], 8.41 µM (active); in experiment [5], 23.9 µM (active); in experiment [18] it was 6.68 µM (active). Moreover, the Potency result in [12] and in experiment [16] was “inactive” in each case.

Consider `O=C1c2ccccc2CN2C(=O)c3ccccc3CN12`, for which the Potency result in [1], in [2], in [3], in [4], in [5] and in [8] was “inactive” throughout. For the same compound, the Potency entry in experiment [18], in [14], in [10], in [11], in experiment [12] and in experiment [15] was “inactive” throughout. In addition, the Potency entry (in experiment [16]; in experiment [17]; with Aromatase (Homo sapiens)) was “inactive” throughout.

Regarding `COc1cc2c(cc1OC)[C@@H](Cc1cc(OC)c(OC)c(OC)c1)[N+](C)(CCCOC(=O)CC/C=C/CCC(=O)OCCC[N+]1(C)CCc3cc(OC)c(OC)cc3[C@H]1Cc1cc(OC)c(OC)c(OC)c1)CC2` (stereo not given in full), the Potency entry in experiment [1], in experiment [2], in experiment [3], in experiment [4], in experiment [5] and in experiment [8] was “inactive” in each case. Besides, the Potency entry (in [11]; in experiment [17]; in the experiment with Aromatase (Homo sapiens)) was “inactive” each time.

For `C/C=C/C1=C(C(=O)O)N2C(=O)[C@@H](NC(=O)[C@H](N)c3ccc(O)cc3)[C@H]2SC1`, the Potency result in experiment [1], in [2], in [3], in experiment [4], in experiment [7] and in experiment [8] was “inactive” throughout. The Potency result in experiment [9], in [14], in [10], in experiment [11], in [12] and in experiment [15] was “inactive” throughout. Besides, the Potency result (in experiment [16]; in experiment [17]; with Aromatase (Homo sapiens)) was “inactive” each time.
